Measured values as given in PubChem BioAssay (NCI).
This is part of a sample that, as a whole, favours compounds with a hit. Of some 83,000 tested, about 20% had one in any assay.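 The test compound was applied at a single concentration to cells in 96-well plates for 48 hours, and percent growth was recorded.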 Values without a mark were called inactive. Calls of active or inactive are those of the source. How the source made its calls: active means growth percent below 10; inactive means the rest.

tested on: HL-60(TB) leukemia; assay: NCI-60 one-dose screen, 48 h (100 = growth as untreated, 0 = no growth, -100 = all killed); conditions: 10 µM unless noted

Row | Compound | growth
1 | O=C(Nc1cccc(Br)c1)Oc1ccc(Cl)c2cccnc12 | 3.1% [100 µM] (active)
2 | CCCCCCCCCCCCCCCC1=NC(C)(C)CN1C(C)C | -62.9% (active)
3 | COc1ccc(-c2nc(-c3nc4ccc(OC)cc4[nH]3)c3ccccn23)cc1 | 52.1%
4 | CCOC(=O)c1ccc(N2C(=O)C(Cl)(c3ccccc3)C2c2ccco2)cc1 (stereo not given) | 66%
5 | COc1cc(C2CC(=O)c3ccccc3N2)cc(OC)c1OC (stereo not given) | 98.8%
6 | CCCCC[n+]1ccc(SCC(=O)N(C)c2ccc(Oc3ccccc3)cc2)c2ccccc21 | 3.74% (active)
7 | CCCCCSB(SCCCCC)c1ccccc1 | 104%
8 | CC(C)n1nc(C#Cc2cccc3cc(-c4cccc(C(F)(F)F)c4)ncc23)c2c(N)ncnc21 | 57.1%
9 | COc1ccc(C(=O)c2cc3c(N)c(C(=O)Nc4ccc(Cl)cc4)sc3nc2C)cc1 | 62.9%
10 | Cc1c2cnccc2c(C)c2c1c1cc(C(=O)O)ccc1n2C | 5.27% (active)
11 | CCOC(=O)NC(Cc1ccccc1)c1ccccc1 (stereo not given) | 94.2%
12 | COc1ccc(/C=C(\C#N)c2ccc(OC)cc2)cc1 | 50.9%
13 | CCN(CC)CCCC(C)Nc1ccc2cc(OC)ccc2n1 (stereo not given) | 126%
14 | CCOC(=O)c1cnn(CC(O)c2ccc(F)cc2)c1NC(=O)Nc1ccccc1F (stereo not given) | 102%
15 | CC(=O)c1c[nH]c2ccc(-c3ccnc(Nc4ccc(NC(=O)c5cccc(F)c5)c(CN5CCOCC5)c4)n3)cc12 | -24.8% (active)
16 | NC(N)=NC(N)=Nc1ccccc1-c1ccccc1 | 108%
17 | O=C(/C=C/c1ccc(Br)cc1)c1ccc(-n2cc(CN3CCN(c4cc5c(cc4F)c(=O)c(C(=O)O)cn5C4CC4)CC3)nn2)cc1 | 94.3%
18 | Nc1nc2ccc(CNc3ccc(C(=O)NC(CC(=O)O)C(=O)O)cc3)cc2c(=O)[nH]1 (stereo not given) | 4.48% (active)
19 | CN(C)c1ccc(/C=C/c2sc3ccc4ccccc4c3[n+]2C)cc1 | -41.8% (active)
20 | CCN(CC)c1ccc(C(=O)c2ccc(N(CC)CC)cc2)cc1 | 9.59% (active)
21 | Cc1nc(C)c(C)nc1C | 73.9%
22 | CCN(CC)CCCC(C)N=C(C1=C(C(=NC(C)CCCN(CC)CC)c2cccc(OC)c2)C(=O)NC1=O)c1cccc(OC)c1 (stereo not given) | -49.3% (active)
23 | CC(=O)OCCO | 105%
24 | CCOC(=O)c1[nH]c2cc(Cl)ccc2c1[C@@H](C(=O)NC(C)(C)C)N(CC)C(=O)CCCCC#Cc1cccc2c1CN(C1CCC(=O)NC1=O)C2=O (stereo not given in full) | -7.29% (active)
25 | CCNC(=O)N1CCc2c(Br)c3c(c(OC)c2C1Cc1ccc(OC)cc1)OCO3 (stereo not given) | 7.48% (active)
